Activity calls are given as the source filed them.

Experiment [1] in a line: optical density shifts of acrAB sulA E. coli – strain DRC41, OD650, 48 h, E. coli filamentation inducer project, primary screen (AID 1152).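 Note: E. coli MC1000 strain DRC41 lacking acrAB efflux pump and sulA.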 The following applies: higher = more signal, called active from +8 up or from −8 down.
Experiment [2] is described as follows: probe aLefty1 binding on compound microarray – biochemical, small-molecule microarray, 635/667 nm fluorescence, primary screen (AID 1153).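 Note: score merges spot fluorescence with signal-to-noise ratio from the scanned slide images.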 The following applies: higher = more signal.
Experiment [3] in a line: plasmodial surface anion channel blockers, osmotic lysis – cell-based, P. falciparum Indochina, OD700, 1 h, primary screen (AID 1154). The following applies: P. falciparum Indochina infected RBC osmotic lysis, higher = more signal, called active from +8 up or from −8 down.
Experiment [4] in a line: plasmodial surface anion channel blockers, osmotic lysis – cell-based, P. falciparum Indochina, OD700, 2 h, primary screen (AID 1155).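 Note: lysis reports solute entry through the parasite surface anion channel PSAC.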 The following applies: P. falciparum Indochina infected erythrocytes, higher = more signal, called active from +8 up or from −8 down.
Experiment [5] is described as follows: changes in parasitized red cell lysis, either direction – P. falciparum Indochina, OD700, 3 h, PSAC antagonist project, primary screen (AID 1156). The following applies: P. falciparum-infected erythrocytes, osmotic lysis, higher = more signal, called active from +8 up or from −8 down.
Experiment [6] in a line: plasmodial surface anion channel blockers, osmotic lysis – cell-based, P. falciparum Indochina, OD700, 18 h, primary screen (AID 1157). The following applies: P. falciparum Indochina infected erythrocytes, osmotic lysis OD700, 18 h; higher = more signal, called active from +8 up or from −8 down.
Experiment [7] is described as follows: S6 kinase pathway phospho-S6 level changes – cell-based, A549, cytoblot, luminescence, serum-stimulated, primary screen (AID 1158).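 Note: serum-stimulated A549 lung adenocarcinoma cells; signal is phosphorylated S6 detected by cytoblot immunostaining with HRP secondary.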 The following applies: 5 h, higher = more signal.
The target in experiment [8] is NADPH oxidase 2 (Homo sapiens) (UniProt P04839). The experiment is described as follows: compounds shifting NOX2 Amplex Red fluorescence – cell-based, HEK293-NOX2, PMA-stimulated, NOX inhibitor project, primary screen (AID 1159). Note: test concentration not given here. The following applies: 45 min, higher = more signal, called active from +8 up or from −8 down.
Chain of NADPH oxidase 2 (Homo sapiens) (P04839 whole entry, looked up): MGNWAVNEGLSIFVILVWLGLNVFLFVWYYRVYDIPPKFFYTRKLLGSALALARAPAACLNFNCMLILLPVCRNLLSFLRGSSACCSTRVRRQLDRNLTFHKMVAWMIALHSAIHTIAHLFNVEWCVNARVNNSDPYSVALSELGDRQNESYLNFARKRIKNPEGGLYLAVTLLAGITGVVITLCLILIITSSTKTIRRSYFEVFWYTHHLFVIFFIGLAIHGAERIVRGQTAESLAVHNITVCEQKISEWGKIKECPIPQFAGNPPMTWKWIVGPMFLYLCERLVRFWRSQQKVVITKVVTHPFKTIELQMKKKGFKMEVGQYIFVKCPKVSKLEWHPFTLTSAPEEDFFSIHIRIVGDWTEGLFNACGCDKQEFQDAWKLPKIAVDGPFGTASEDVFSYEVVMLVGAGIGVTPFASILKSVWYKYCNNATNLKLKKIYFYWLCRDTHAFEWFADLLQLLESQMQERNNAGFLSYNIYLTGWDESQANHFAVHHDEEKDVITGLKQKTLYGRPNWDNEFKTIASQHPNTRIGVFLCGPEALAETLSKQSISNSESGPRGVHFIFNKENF
In experiment [9] the target is NADPH oxidase 4 (Homo sapiens) (UniProt Q9NPH5). Description: compounds shifting NOX4 Amplex Red fluorescence – cell-based, HEK293-NOX4, tetracycline-induced, NOX inhibitor project, primary screen (AID 1160). The following applies: HEK293-NOX4, Amplex Red H2O2 fluorescence, 45 min; higher = more signal, called active from +8 up or from −8 down.
Chain of NADPH oxidase 4 (Homo sapiens) (Q9NPH5 whole entry, looked up): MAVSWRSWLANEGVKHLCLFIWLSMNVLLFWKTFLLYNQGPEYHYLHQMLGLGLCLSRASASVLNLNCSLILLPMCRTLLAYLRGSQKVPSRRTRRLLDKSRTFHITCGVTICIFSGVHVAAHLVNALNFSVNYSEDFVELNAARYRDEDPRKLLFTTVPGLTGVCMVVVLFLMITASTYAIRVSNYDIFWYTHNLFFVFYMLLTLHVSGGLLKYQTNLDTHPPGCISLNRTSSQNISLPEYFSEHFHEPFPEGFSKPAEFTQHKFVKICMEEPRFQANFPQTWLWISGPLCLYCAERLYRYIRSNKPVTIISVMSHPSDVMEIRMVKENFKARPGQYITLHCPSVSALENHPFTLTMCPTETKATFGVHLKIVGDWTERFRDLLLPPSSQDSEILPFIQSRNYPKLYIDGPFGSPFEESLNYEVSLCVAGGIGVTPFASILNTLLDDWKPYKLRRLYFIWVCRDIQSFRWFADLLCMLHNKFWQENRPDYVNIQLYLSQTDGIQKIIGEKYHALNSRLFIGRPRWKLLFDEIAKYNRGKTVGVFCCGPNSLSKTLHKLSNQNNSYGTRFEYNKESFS
Experiment [10] addresses NADPH oxidase 5 (Homo sapiens) (UniProt Q96PH1). Description: compounds shifting NOX5 Amplex Red fluorescence – cell-based, HEK293-NOX5, NOX inhibitor project, primary screen (AID 1161). The following applies: HEK293-NOX5, ionomycin, 45 min, higher = more signal.

Chain of NADPH oxidase 5 (Homo sapiens) (Q96PH1 whole entry, looked up): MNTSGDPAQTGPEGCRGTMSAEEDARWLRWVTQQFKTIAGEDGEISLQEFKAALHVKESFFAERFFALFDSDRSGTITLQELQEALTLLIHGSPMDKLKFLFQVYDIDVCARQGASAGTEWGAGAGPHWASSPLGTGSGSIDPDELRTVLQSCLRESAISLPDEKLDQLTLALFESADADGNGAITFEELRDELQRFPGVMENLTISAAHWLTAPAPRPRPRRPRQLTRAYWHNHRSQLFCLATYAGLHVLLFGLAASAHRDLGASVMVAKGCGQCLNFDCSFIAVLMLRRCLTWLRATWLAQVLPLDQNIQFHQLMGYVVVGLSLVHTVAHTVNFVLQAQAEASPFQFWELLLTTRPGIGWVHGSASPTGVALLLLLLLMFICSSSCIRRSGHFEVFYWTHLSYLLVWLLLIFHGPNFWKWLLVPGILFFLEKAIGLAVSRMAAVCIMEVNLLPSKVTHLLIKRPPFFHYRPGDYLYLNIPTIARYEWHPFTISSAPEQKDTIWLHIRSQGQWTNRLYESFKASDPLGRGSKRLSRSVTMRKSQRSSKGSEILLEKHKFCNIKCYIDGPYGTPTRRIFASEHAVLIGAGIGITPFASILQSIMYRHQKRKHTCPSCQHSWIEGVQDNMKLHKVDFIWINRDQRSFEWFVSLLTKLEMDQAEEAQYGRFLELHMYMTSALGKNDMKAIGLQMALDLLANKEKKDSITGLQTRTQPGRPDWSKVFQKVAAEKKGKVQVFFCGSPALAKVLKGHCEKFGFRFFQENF

Regarding `C=CCOC(=O)[C@H]1[C@@H]2C(=O)O[C@@H](c3ccccc3)[C@@H](c3ccccc3)N2[C@@H](c2ccc(OCCOC(=O)[C@@H]3C[C@@H]4C(=O)N5CCC[C@H]5C(=O)N4[C@@H]3c3ccc(O)cc3)cc2)[C@]12C(=O)Nc1ccc(I)cc12`, the z-score in [1] is -0.695 (inactive); in [3] it was 1.81 (inactive); in experiment [4], 1.74 (inactive); in [5], 0.836 (inactive); in experiment [6], 0.889 (inactive); in [7], -0.597. Besides, the values for the z-score in [8], in [9] and in experiment [10] were 1.47 (inactive), 0.482 (inactive) and 0.186, respectively. Also, the composite z-score in experiment [2] worked out at 0.293.

In the case of `[N-]=[N+]=NCc1ccccc1C[C@@]1(C(=O)NCc2ccccc2)N=C(c2ccc(OCCCO)cc2)O[C@@H]1c1ccccc1N=[N+]=[N-]`, the z-score is -0.0632 (inactive) in experiment [1]; 32.6 (active) in experiment [3]; 33.3 (active) in [4]; 2.4 (inactive) in experiment [5]; 3.61 (inactive) in experiment [6]; 0.108 in experiment [7]. The figures for the z-score in [8], in experiment [9] and in [10] were 0.0504 (inactive), -0.437 (inactive) and -1.22, respectively. For the same molecule, in [2], the composite z-score was -0.221.

On to `Cc1ccc(S[C@]2(C(=O)O)CC(=O)N(C3Cc4ccccc4C3)[C@@H]2c2ccc(CO)cc2)cc1`, for which the z-score in experiment [1] was -0.0458 (inactive); in [3], 3.54 (inactive); in [4], -0.273 (inactive); in experiment [5], 0.385 (inactive); in experiment [6], -0.333 (inactive); in experiment [7], -0.401. Besides, the results for the z-score in [8], in [9] and in experiment [10] were -0.0451 (inactive), -0.498 (inactive) and 1.58, respectively. Besides, the composite z-score in experiment [2] is 0.212.

With `O=C1NC(=O)C2C1C=CC(C(O)c1cccc3ccccc13)N2Nc1ccc(Cl)cc1Cl` (stereo not given), the z-score in experiment [1] was -1.85 (inactive); in experiment [3] it was 1.98 (inactive); in experiment [4] it was 0.994 (inactive); in experiment [5], -2.46 (inactive); in [6] it was 1.42 (inactive); in experiment [7], -1.11. The z-score in [8] is -1.37 (inactive); in [9], -6.34 (inactive); in [10], -3.5. For the same molecule, the composite z-score in experiment [2] was 0.505.

Consider `COC(=O)[C@@]1(Cc2ccc(OC)cc2)[C@H]2c3cc(C(=O)N4CCCC4)n(Cc4cccc5ccccc45)c3C[C@H]2CN1C(=O)c1ccccc1`, for which the z-score is -0.492 (inactive) in experiment [1]; 3.9 (inactive) in experiment [3]; 0.408 (inactive) in [4]; 1.48 (inactive) in experiment [5]; 0.983 (inactive) in [6]; 0.0019 in experiment [7]. The z-score is 0.208 (inactive) in experiment [8], 1.74 (inactive) in experiment [9] and -1.45 in experiment [10]. This molecule gave a composite z-score in [2] of 0.258.

In the case of `COc1ccc([Si](C)(C)[C@@H]2[C@@H](CC(=O)N(CCO)Cc3ccccc3)O[C@]3(C(=O)N(Cc4cccc(N5CCOC5=O)c4)c4ccccc43)[C@H]2C)cc1`, the z-score in experiment [1] is -0.179 (inactive); in experiment [3], 5.73 (inactive); in experiment [4] it was 1.14 (inactive); in experiment [5], -0.0706 (inactive); in [6], 0.843 (inactive); in experiment [7], 0.475. Moreover, the values for the z-score in [8], in experiment [9] and in experiment [10] were 1.08 (inactive), 1.35 (inactive) and 1.75, respectively. In addition, the composite z-score in [2] came to 0.677.

For `CCCCC=C[C@@H](NC(=O)c1ccc(-c2ccccc2)cc1)c1ccccc1`, the z-score in experiment [1] was -1.63 (inactive); in experiment [3], 2.54 (inactive); in [4], 0.631 (inactive); in experiment [5] it was -0.309 (inactive); in experiment [6], 0.862 (inactive); in experiment [7] it was 0.0893. For the same molecule, the z-score in experiment [8] was -0.473 (inactive); in experiment [9], -1.12 (inactive); in [10] it was 1.46. The composite z-score in [2] stood at 0.258.

For `CCOc1cc(C(O)C2C=CC3C(=O)N(c4ccccc4)C(=O)C3N2Nc2ccc(C#N)cc2)ccc1O` (stereo not given), the z-score in [1] was -1.17 (inactive); in experiment [3], 16.3 (active); in experiment [4], 2.72 (inactive); in experiment [5], 0.743 (inactive); in [6] it was 1.27 (inactive); in [7] it was -1.03. Further, the z-score in [8] was -2.87 (inactive); in [9], -5.02 (inactive); in [10] it was -4.31. The molecule also gave a composite z-score in experiment [2] of 0.302.

Regarding `COCCOC(=O)N1C(=O)[C@@]2(c3cc(C#CC4=CCCCC4)ccc31)[C@H](c1ccccc1OCCO)N1[C@H](c3ccccc3)[C@H](c3ccccc3)OC(=O)[C@H]1[C@@H]2C(=O)N1CCCCCCC1`, the z-score in [1] is -1.05 (inactive); in [3], -0.606 (inactive); in experiment [4], 1.1 (inactive); in [5], -0.56 (inactive); in experiment [6], 0.442 (inactive); in [7] it was -0.56. Further, the z-score in experiment [8] was 0.962 (inactive); in experiment [9], -1.22 (inactive); in [10] it was 0.545. The same molecule returned a composite z-score in experiment [2] of -0.999.

As for `COC(=O)[C@@]1(Cc2ccc(OC)cc2)[C@H]2c3cc(C(=O)N(C)C)n(C[C@H](O)CO)c3C[C@H]2CN1C(=O)c1ccccc1`, the z-score is -1.99 (inactive) in experiment [1]; 5.61 (inactive) in experiment [3]; 0.936 (inactive) in experiment [4]; 1.98 (inactive) in experiment [5]; 1.23 (inactive) in experiment [6]; -0.364 in experiment [7]. Also, the z-score was 0.452 (inactive) in [8], -0.281 (inactive) in experiment [9] and -0.527 in experiment [10]. The same molecule gave a composite z-score in [2] of 0.523.

Take `O=C(NCC(F)(F)F)[C@@H]1c2ccccc2C(=O)N(Cc2ccccc2C(F)(F)F)[C@H]1c1ccc(CO)cc1`: the z-score in experiment [1] was 0.142 (inactive); in [3], 1.45 (inactive); in experiment [4] it was 0.478 (inactive); in [5], 0.239 (inactive); in experiment [6] it was 0.109 (inactive); in [7], -0.537. Besides, the z-score in experiment [8] was 0.536 (inactive); in [9], 0.0258 (inactive); in [10], -0.284. Also, in experiment [2], the composite z-score was -0.0164.

With `O=C(CS)NCCCCCNC(=O)[C@@H]1C[C@@H]2C(=O)N3CCC[C@H]3C(=O)N2[C@@H]1c1cccc(OCCO)c1`, the z-score is -1.26 (inactive) in experiment [1]; 2.76 (inactive) in experiment [3]; 0.465 (inactive) in [4]; -0.87 (inactive) in [5]; 0.277 (inactive) in experiment [6]; -0.645 in [7]. The z-score in experiment [8] was 1.97 (inactive); in experiment [9] it was 0.231 (inactive); in experiment [10], -0.232. This molecule yielded a composite z-score in experiment [2] of -0.781.

Take `COC(=O)c1c2oc(c1C(=O)OC)C(=O)N(Cc1ccccc1)Cc1cn(nn1)C[C@H](Cc1ccccc1)NC(=O)N[C@H](CO)CC2`: the z-score in experiment [1] was 0.959 (inactive); in experiment [3] it was 1.67 (inactive); in experiment [4], 0.393 (inactive); in [5], -0.252 (inactive); in experiment [6], 0.213 (inactive); in experiment [7] it was 1.18. Also, the z-score in experiment [8] is -1.13 (inactive); in experiment [9] it was 1.06 (inactive); in [10], -0.397. For the same molecule, the composite z-score in experiment [2] is -0.0942.

For the origin of these results see PubChem BioAssay.
